13 molecules from PubChem BioAssay can be followed below.

Experiment [1] can be described thus: compounds altering circadian rhythm period length – cell-based, LOPAC library, luminescence reporter (AID 2774).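 Further: values are relative to mean of DMSO wells on each plate.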 Particulars: circadian reporter cells, at 7 µM, actives lie on both sides.
In experiment [2] the test system is Hepatitis C virus NS3 helicase. Description: blockers of NS3h binding to ssDNA – biochemical, fluorescence polarization, LOPAC1280 library, primary screen (AID 687035; in the data active means inhibition above about 37%). The following applies: Purified HCV NS3 helicase, Cy5-dT15 ssDNA binding fluorescence polarization; stronger effect = higher value; concentration not given here. For orientation: Fluorescence polarisation rises when a labelled molecule tumbles more slowly, as on binding a larger partner.

Experiment [3] is described as follows: compounds altering Cy5-DNA-NS3h complex signal – biochemical, LOPAC1280, artefact control for HCV NS3 helicase inhibitor project (AID 687037). Particulars: Cy5-DNA-NS3h complex fluorescence interference counterscreen. For orientation: A counterscreen serves to expose hits that act by an unwanted route or on another target.
Experiment [4] is described as follows: blockers of cellular phospholipid synthesis – cell-based, LOPAC library, screen 4, primary screen (AID 1347384). The following applies: animal cells, phospholipid biosynthesis inhibition screen; at 10 µM.
The nature of experiment [5]: viability loss in pontine glioma line – cell-based, SU-DIPG-XIII, MIPE5.0, CellTiter-Glo, qHTS, dose response (AID 1347064; cut-off not given, nearly all actives have AC50 up to about 23 µM;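 on AC50: cells exposed to compound for 48 hours before the viability read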). The following applies: CellTiter-Glo ATP luminescence. For orientation: Cellular ATP, detected with luciferase, serves as a proxy for viable cell number.
The nature of experiment [6]: JHH-DIPG-1 glioma cell viability, MIPE5.0 library, CellTiter-Glo luminescence, qHTS (AID 1347067; cut-off not given, nearly all actives have AC50 up to about 26 µM;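 further: cells exposed to compound for 48 hours before readout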). The following applies: JHH-DIPG-1 glioma viability, CellTiter-Glo ATP luminescence.
Experiment [7] is described as follows: compounds altering viability of human ES cells (AID 493140).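 Further: cells exposed to compounds for four days before counting.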 Particulars: human embryonic stem cell survival screen; stronger effect = higher value.
The target in experiment [8] is Mitogen-activated protein kinase 7 (Homo sapiens) (UniProt Q13164). Description: Gal4-ERK5 driven luciferase induction – cell-based, HTS, primary screen (AID 1508626;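 active means luciferase signal above three times the same-plate solvent-only control wells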;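 further: luciferase driven by Gal4-ERK5 fusion binding five Gal4 sites before minimal TATA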). The following applies: HeLa Gal4-ERK5 transactivation, 18 h, at 5 µM, stronger effect = higher value.
Mitogen-activated protein kinase 7 (Homo sapiens), sequence (Q13164 whole entry, looked up, the tested form may be a part): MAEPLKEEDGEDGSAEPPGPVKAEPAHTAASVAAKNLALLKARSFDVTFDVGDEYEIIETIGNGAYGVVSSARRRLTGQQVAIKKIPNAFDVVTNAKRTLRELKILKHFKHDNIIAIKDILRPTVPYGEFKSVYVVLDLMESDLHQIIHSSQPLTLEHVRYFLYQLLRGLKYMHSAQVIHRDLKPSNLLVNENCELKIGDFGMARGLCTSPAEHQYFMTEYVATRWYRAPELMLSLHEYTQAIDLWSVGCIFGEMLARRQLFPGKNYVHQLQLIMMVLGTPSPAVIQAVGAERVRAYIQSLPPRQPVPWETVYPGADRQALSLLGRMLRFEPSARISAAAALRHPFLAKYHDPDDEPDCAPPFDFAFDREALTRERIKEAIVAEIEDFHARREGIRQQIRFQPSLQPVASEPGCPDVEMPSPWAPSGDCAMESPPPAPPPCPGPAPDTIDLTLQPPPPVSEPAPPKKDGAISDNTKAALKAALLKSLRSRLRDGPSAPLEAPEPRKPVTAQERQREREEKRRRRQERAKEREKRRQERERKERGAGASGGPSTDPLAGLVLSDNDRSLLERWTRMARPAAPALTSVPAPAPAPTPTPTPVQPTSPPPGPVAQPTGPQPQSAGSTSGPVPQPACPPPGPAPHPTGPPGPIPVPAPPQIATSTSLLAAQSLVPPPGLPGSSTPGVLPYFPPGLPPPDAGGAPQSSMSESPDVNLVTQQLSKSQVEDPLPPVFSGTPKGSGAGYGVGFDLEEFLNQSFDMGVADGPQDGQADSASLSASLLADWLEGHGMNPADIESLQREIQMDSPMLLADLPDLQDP
Experiment [9] is described as follows: viability loss in pontine glioma line – cell-based, JHH-DIPG-1, MIPE4.0, CellTiter-Glo, qHTS, dose response (AID 1347062; cut-off not given, nearly all actives have AC50 up to about 27 µM;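 on AC50: cells exposed to compound for two days before readout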). Particulars: JHH-DIPG-1 viability, CellTiter-Glo ATP luminescence.
Experiment [10] is described as follows: viability loss in pontine glioma line – cell-based, SU-DIPG-XXV, MIPE5.0, CellTiter-Glo, qHTS, dose response (AID 1347065; cut-off not given, nearly all actives have AC50 up to about 26 µM;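 further: cells exposed to compound for 48 hours before ATP readout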). Particulars: CellTiter-Glo ATP luminescence.
Experiment [11] is described as follows: growth inhibition of DIPG cells – cell-based, MIPE4.0 library, CellTiter-Glo luminescence, qHTS (AID 1347066; cut-off not given, nearly all actives have AC50 up to about 30 µM;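 further: cells exposed to compound for 48 hours before readout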). Particulars: SU-DIPG-VI viability, CellTiter-Glo ATP luminescence.
The nature of experiment [12]: compounds altering HSF1 focus formation in cells – imaging, Selleck Cancer Library (AID 1347162; in the data active means plate-normalised HSF1 focus index below about 0.46). The following applies: human cells, HSF1 nuclear foci imaging, at 10 µM; SSMD: measured here: HSF1 foci SSMD mean; cell count: measured here: cell number; plate-normalised HSF1 focus index: stronger effect = lower value.
The nature of experiment [13]: growth inhibition, single agent or in combination, cell-based, chromothripsis tumors, cisplatin or BGB combos (AID 1671449; in the data active means inhibition above about 80%;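 further: cells exposed for 96 hours; 0% = vehicle DMSO and 100% = killing by high DMSO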). Particulars: LFS_MB_P medulloblastoma cells.
Experiment [14] is described as follows: growth inhibition, single agent and combos, cell-based, chromothripsis tumors, cisplatin or BGB combos (AID 1671450; in the data active means inhibition above about 80%;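 further: cells exposed to compound for four days; 0% = vehicle DMSO and 100% = cell killing by high DMSO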). The following applies: HDN33 neuroblastoma cells, stronger effect = higher value.
Experiment [15] is described as follows: growth inhibition, single agents and combos, ICB984, cell-based, cisplatin or BGB combos, synergistic combos for chromothripsis tumors (AID 1671451).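 Further: cells exposed for 96 hours before readout; 0% = vehicle DMSO and 100% = killing by high DMSO.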 Particulars: ICB984 medulloblastoma cells, drug combinations, stronger effect = higher value.
Experiment [16] is described as follows: growth inhibition, single agents and combos, HTB85, cell-based, BGB or cisplatin IC20 combos, synergistic combos for chromothripsis tumors (AID 1671453; in the data active means inhibition above about 80%;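 further: cells exposed for 96 hours before readout; 0% = vehicle DMSO and 100% = high DMSO killing control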). The following applies: HTB85 osteosarcoma cells, drug combinations, stronger effect = higher value.
A short description of experiment [17]: growth inhibition, MDA-MB-436, cell-based, BGB or cisplatin combos, synergistic combos for chromothripsis tumors (AID 1671458).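 Further: cells exposed for 96 hours; 0% = vehicle DMSO and 100% = killing by high DMSO.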 The following applies: MDA-MB-436 breast carcinoma growth inhibition, drug combinations, stronger effect = higher value.
A short description of experiment [18]: BT084 cell growth, single and combined drugs, ICGC_MB145, cisplatin and BGB IC40 combos (AID 1671461; in the data active means inhibition above about 80%;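 further: cells exposed to drugs for 96 hours; 0% = vehicle DMSO and 100% = high DMSO full killing control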). Particulars: BT084 medulloblastoma cells, drug combinations, stronger effect = higher value.
Experiment [19] is described as follows: RCMB18 cell growth, single agent and combined, cisplatin and BGB IC40 combos (AID 1671462; in the data active means inhibition above about 80%;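 further: cells exposed to compound for four days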). The following applies: RCMB18 medulloblastoma cells, stronger effect = higher value.
Experiment [20] can be described thus: CRL1545 cell growth, single agent and combined, cisplatin and BGB IC20 combos (AID 1671464; in the data active means inhibition above about 80%;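 further: cells exposed to compound for 96 hours before readout; 0% = vehicle DMSO and 100% = high DMSO killing control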). Particulars: CRL1545 osteosarcoma cells, stronger effect = higher value.
The mark [21] stands for this setting: measured here: with BGB IC20 combination, at 0.5 µM.
Where [22] appears, read: measured here: with cisplatin IC20 combination, at 0.5 µM.

As a reminder, the inhibition is the change of the read-out against control, counted positive when it falls. As a reminder, the AC50 is the concentration at which the activity in the assay is half-maximal.

Values joined by “and” are separate entries in the source; they are usually repeats but may differ in a detail not shown here. Identical values can stand only once. Records with an inconclusive call do not appear. Active and inactive are the calls of the source. Unless noted, how the calls were made is not given here.

With `CCn1ccnc1CC1COc2ccccc2O1` (configuration not stated), in experiment [1], the period change is 0.33 h (inactive). Moreover, the inhibition in [2] is -4% (inactive). Moreover, the fluorescence ratio (interference) in experiment [3] was 1 (inactive). Moreover, the outcome in experiment [4] was inactive.
Consider `Cc1cc(C)c(/C=C2\C(=O)Nc3ccccc32)[nH]1`, for which the period change in experiment [1] was 0.375 h (inactive). In [2], the inhibition was 6% (inactive). Moreover, in [3], the fluorescence ratio (interference) was 1 (inactive). For the same molecule, the result in [5], in experiment [6] and in experiment [4] was inactive.
Consider `COc1ccc2c(c1OC)C(=O)O[C@@H]2[C@H]1c2c(cc3c(c2OC)OCO3)CCN1C`, for which, in [1], the period change is -0.03 h (inactive). For the same molecule, the survival in experiment [7] was 2.92 (inactive). The inhibition in experiment [2] was -2% (inactive). Further, the fluorescence ratio (interference) in experiment [3] was 1 (inactive). Also, the molecule was classed as inactive in [4]. The luciferase signal in experiment [8] was 44 AU (inactive).
Turning to `c1cc(CN2CCCCC2)cc(OCCCNc2nc3ccccc3s2)c1`, the period change in experiment [1] was -0.085 h (inactive). In addition, in experiment [2], the inhibition is -2% (inactive). Further, the fluorescence ratio (interference) in [3] was 1 (inactive). Also, in [4], the result was inactive.
For `COCCOC(=O)C1=C(C)NC(C)=C(C(=O)OC/C=C/c2ccccc2)C1c1cccc([N+](=O)[O-])c1` (configuration not stated), the inhibition in [2] is -1% (inactive). In [3], the fluorescence ratio (interference) was 1 (inactive). Besides, in experiment [4], the molecule was classed as active.
In the case of `CN(C)C/C=C(/c1ccc(Br)cc1)c1cccnc1`, the period change in experiment [1] was -0.15 h (inactive). Besides, the survival in experiment [7] was 24.8 (inactive). Also, in [2], the inhibition was 1% (inactive). Further, in experiment [3], the fluorescence ratio (interference) is 1 (inactive). Besides, the result in [4] was inactive.
Turning to `Cc1[nH]c(=O)c(C#N)cc1-c1ccc2nccn2c1`, the inhibition in [2] is -1% (inactive). Further, in experiment [3], the fluorescence ratio (interference) was 1 (inactive). The molecule was called inactive in experiment [9], in experiment [10], in experiment [11], in [6] and in experiment [4].
Consider `Nc1ccn(C2CO[C@H](CO)O2)c(=O)n1` (some centres not stated), for which the call in [9], in [5], in [10], in experiment [11] and in [6] was inactive.
As to `CCCCCOC(=O)Nc1nc(=O)n([C@@H]2O[C@H](C)[C@@H](O)[C@H]2O)cc1F`, the molecule was classed as inactive in [9], in [5], in [11] and in experiment [6]. The SSMD in [12] worked out at 2.2. Further, the cell count in experiment [12] was 7640. For the same molecule, the plate-normalised HSF1 focus index in experiment [12] was 1.08 (inactive). Besides, the inhibition in experiment [13] (at 0.5 µM, stronger effect = higher value) was 1.4% (inactive) and -21.9% (inactive); in experiment [13] (measured here: combination with BGB IC20, at 0.005 µM), -14.6% and -21.7%; in experiment [13] (measured here: combination with BGB IC40, at 0.005 µM) it was -20.4% and -20.9%; in experiment [13] (measured here: combination with BGB IC40, at 0.05 µM) it was -19.6% and -29%; in [13] (measured here: combination with cisplatin, at 0.5 µM, stronger effect = higher value), -27.7% and -33.8%; in experiment [13] (measured here: combination with cisplatin, at 5 µM, stronger effect = higher value), -25.5% and -51.4%. The inhibition in [14] (BGB combo, at 5 µM) was -43.4% and -24%; in [14] (at 0.5 µM), -46.5% (inactive) and -7.86% (inactive); in [14] (cisplatin combo, at 5 µM), -42.6% and -1.99%; in [14] (setting [21]), -56.7% and -7.65%; in experiment [14] (setting [22]) it was -38% and 1.73%; in [14] (single agent, at 5 µM) it was -49.4% and -2.05%. In addition, the inhibition was 4.24% and 4.65% in experiment [15] (BGB IC20 combo, at 0.005 µM); -24.4% and -11% in experiment [15] (BGB IC40 combo, at 0.005 µM); -29.4% and -22.1% in [15] (BGB IC40 combo, at 0.05 µM); -39.5% (inactive) and -17.6% (inactive) in experiment [15] (at 0.5 µM); -33% and -26.5% in experiment [15] (cisplatin combo, at 0.05 µM); -46.4% and -4.14% in [15] (cisplatin combo, at 0.5 µM). The inhibition is -48.1% and -27.4% in experiment [15] (cisplatin combo, at 5 µM); -17.2% and -23.5% in [15] (measured here: 5 uM single agent, at 5 µM); -24.5% (inactive) and -10.3% (inactive) in [16] (at 0.5 µM); -20% and -11.5% in [16] (measured here: with BGB IC20, at 0.5 µM); -100% and -18.6% in experiment [16] (measured here: with BGB IC20, at 5 µM); -35.2% and -21.3% in experiment [16] (measured here: with cisplatin IC20, at 0.5 µM). In addition, the inhibition in experiment [16] (measured here: with cisplatin IC20, at 5 µM) was -30% and -33.3%; in experiment [16] (single agent, at 5 µM) it was -21% and -4.05%; in experiment [17] (at 0.5 µM) it was -36.5% (inactive) and -2.12% (inactive); in experiment [17] (measured here: BGB combination, at 0.5 µM) it was -31.4% and -6.87%; in experiment [17] (measured here: BGB combination, at 5 µM), -29.8% and -7.46%; in experiment [17] (measured here: cisplatin combination, at 0.5 µM), -50.7% and -2.06%. In addition, the inhibition is -40.9% and -28% in [17] (measured here: cisplatin combination, at 5 µM); -20.5% (inactive) and -7.04% (inactive) in experiment [18] (at 0.5 µM); -5.51% and -26.5% in experiment [18] (cisplatin combination, at 0.5 µM); -19.4% and -8.1% in experiment [18] (cisplatin combination, at 5 µM); -7.71% and -17.1% in experiment [18] (measured here: BGB IC40 combination 0.05 uM, at 0.05 µM); -28.9% and -3.19% in experiment [18] (single agent, at 5 µM). Also, the inhibition is -0.93% (inactive) and -5.48% (inactive) in experiment [19] (at 0.5 µM); -35.1% and -36.1% in [19] (cisplatin combo, at 5 µM); -29.7% and -0.207% in experiment [19] (measured here: BGB IC40 combination, at 0.05 µM); -33.1% and 15.5% in experiment [19] (measured here: combination with cisplatin, at 0.5 µM); -11.2% and -19.2% in experiment [19] (single agent, at 5 µM); -52.6% (inactive) and -13.7% (inactive) in experiment [20] (at 0.5 µM). For the same molecule, the inhibition in experiment [20] (setting [21]) was -42.3% and -20.5%; in experiment [20] (setting [22]), -61.3% and -12%; in experiment [20] (single agent, at 0.05 µM), -66.9% and -17.4%; in experiment [20] (single agent, at 5 µM), -52.4% and -6.48%.
For the molecule `CCC(C)(Oc1ccc(C2(c3ccc(OC(C)(CC)C(=O)O)cc3)CCCCC2)cc1)C(=O)O` (configuration not stated), the result in experiment [9], in experiment [5], in [10], in [11] and in experiment [6] was inactive.
For `Clc1ccc(Nc2nnc(Cc3ccncc3)c3ccccc23)cc1`, the call in experiment [9], in experiment [5] and in experiment [11] was inactive. The figures for the AC50 in [10] and in [6] were 20.9 µM (active) and 18.6 µM (active), respectively. The same molecule yielded an SSMD in experiment [12] of 2.9. The cell count in experiment [12] amounted to 7070. In addition, the plate-normalised HSF1 focus index in [12] is 1.15 (inactive).
Consider `O=c1[nH]c(=O)n([C@H]2C[C@H](O)[C@@H](CO)O2)cc1I`, for which the molecule was classed as inactive in experiment [9] and in experiment [11].
For the molecule `CCN(CC)CCNC(=O)c1c(C)[nH]c(/C=C2\C(=O)Nc3ccc(F)cc32)c1C`, the concentration at half-maximal activity (AC50) in [9] is 10.8 µM (active); in experiment [5], 7.42 µM (active); in experiment [10] it was 4.17 µM (active); in experiment [11], 21.5 µM (active); in experiment [6], 3.72 µM (active). The SSMD in [12] is -0.842. The cell count in [12] turned out to be 6750. Moreover, the plate-normalised HSF1 focus index in experiment [12] is 0.967 (inactive). The call in experiment [4] was inactive.
